Measured values: PubChem BioAssay (EPA / NIEHS)
Inconclusive results are not listed. Active and inactive are the calls of the source. The calls were made as follows: active = hit-call score of the fitted dose curve at least 0.9, where 1 is the maximum; inconclusive = response in the unintended direction; inactive = score below 0.9.

Assays:
[1] = target: Estrogen receptor (Homo sapiens) (UniProt P03372); test: OT_ER_ERaERa_1440: Odyssey Thera (OT) 24-hour HEK293T Protein-Complementation Assay for Estrogen Receptor-alpha/-alpha Homodimer (AID 2283349);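 also: hits raise fluorescence above DMSO for agonists and antagonists alike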
Sequence of Estrogen receptor (Homo sapiens) (P03372 whole entry, looked up, the tested form may be a part): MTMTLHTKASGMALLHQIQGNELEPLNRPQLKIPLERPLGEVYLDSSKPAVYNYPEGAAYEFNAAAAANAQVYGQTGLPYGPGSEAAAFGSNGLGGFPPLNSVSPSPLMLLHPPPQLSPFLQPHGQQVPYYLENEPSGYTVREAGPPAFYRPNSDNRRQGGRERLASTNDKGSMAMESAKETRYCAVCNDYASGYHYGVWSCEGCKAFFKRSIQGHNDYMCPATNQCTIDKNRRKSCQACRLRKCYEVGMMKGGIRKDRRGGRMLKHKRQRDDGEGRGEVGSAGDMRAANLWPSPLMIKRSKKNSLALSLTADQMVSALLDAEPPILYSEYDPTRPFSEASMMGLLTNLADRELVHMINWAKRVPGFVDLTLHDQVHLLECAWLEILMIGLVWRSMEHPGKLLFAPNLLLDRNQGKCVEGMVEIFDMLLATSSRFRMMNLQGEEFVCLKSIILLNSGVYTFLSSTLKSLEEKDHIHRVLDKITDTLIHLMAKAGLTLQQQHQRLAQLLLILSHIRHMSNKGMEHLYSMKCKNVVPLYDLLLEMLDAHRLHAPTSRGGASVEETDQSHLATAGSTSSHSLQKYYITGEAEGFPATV
Summary of the method: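 HEK293T cells stably expressing the human ER alpha ligand-binding domain (aa 310-547) as a homodimer PCA were dosed for 24 hours. Fluorescence intensity was read by laser scanning cytometry, and gain of signal was fitted relative to DMSO vehicle.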

[2] = target: Estrogen receptor (Homo sapiens) + Estrogen receptor beta (Homo sapiens) (UniProt P03372+Q92731); test: OT_ER_ERaERb_0480: Odyssey Thera (OT) 8-hour HEK293T Protein-Complementation Assay for Estrogen Receptor-alpha/-beta Heterodimer (AID 2283352)
Sequence of Estrogen receptor (Homo sapiens) + Estrogen receptor beta (Homo sapiens) (P03372 whole entry, looked up, the tested form may be a part): as above
Sequence of Estrogen receptor (Homo sapiens) + Estrogen receptor beta (Homo sapiens) (Q92731 whole entry, looked up, the tested form may be a part): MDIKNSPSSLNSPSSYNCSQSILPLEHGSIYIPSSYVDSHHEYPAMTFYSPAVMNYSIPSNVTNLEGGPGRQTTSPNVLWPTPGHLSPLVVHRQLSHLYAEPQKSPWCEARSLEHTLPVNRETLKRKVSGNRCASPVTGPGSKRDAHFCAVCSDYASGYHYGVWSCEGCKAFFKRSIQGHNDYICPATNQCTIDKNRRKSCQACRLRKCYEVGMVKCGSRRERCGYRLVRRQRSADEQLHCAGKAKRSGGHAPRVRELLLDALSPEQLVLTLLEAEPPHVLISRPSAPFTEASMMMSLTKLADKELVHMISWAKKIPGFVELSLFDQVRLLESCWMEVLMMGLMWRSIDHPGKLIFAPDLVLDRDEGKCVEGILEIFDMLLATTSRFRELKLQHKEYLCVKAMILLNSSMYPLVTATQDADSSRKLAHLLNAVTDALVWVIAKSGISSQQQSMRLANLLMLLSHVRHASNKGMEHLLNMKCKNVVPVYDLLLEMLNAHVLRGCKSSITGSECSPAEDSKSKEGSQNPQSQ
Summary of the method: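 Increase in mean fluorescence intensity, measured by laser scanning plate cytometry, reported ER-alpha/ER-beta LBD complementation in HEK293T cells after 8 h chemical exposure. DMSO served as baseline; basal signal is low, punctate and cytoplasmic.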

[3] = target: Androgen Receptor/SRC-1 Co-activator, AR (gene 367) (UniProt P10275); test: OT_AR_ARSRC1_0960: Odyssey Thera (OT) 16-hour HEK293T Protein-Complementation Assay for Androgen Receptor/SRC-1 Co-activator (AID 2283353);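 also: actives raise the signal above DMSO so potency reflects increased AR and SRC-1 complex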
Sequence of Androgen Receptor/SRC-1 Co-activator, AR (gene 367) (P10275 whole entry, looked up, the tested form may be a part): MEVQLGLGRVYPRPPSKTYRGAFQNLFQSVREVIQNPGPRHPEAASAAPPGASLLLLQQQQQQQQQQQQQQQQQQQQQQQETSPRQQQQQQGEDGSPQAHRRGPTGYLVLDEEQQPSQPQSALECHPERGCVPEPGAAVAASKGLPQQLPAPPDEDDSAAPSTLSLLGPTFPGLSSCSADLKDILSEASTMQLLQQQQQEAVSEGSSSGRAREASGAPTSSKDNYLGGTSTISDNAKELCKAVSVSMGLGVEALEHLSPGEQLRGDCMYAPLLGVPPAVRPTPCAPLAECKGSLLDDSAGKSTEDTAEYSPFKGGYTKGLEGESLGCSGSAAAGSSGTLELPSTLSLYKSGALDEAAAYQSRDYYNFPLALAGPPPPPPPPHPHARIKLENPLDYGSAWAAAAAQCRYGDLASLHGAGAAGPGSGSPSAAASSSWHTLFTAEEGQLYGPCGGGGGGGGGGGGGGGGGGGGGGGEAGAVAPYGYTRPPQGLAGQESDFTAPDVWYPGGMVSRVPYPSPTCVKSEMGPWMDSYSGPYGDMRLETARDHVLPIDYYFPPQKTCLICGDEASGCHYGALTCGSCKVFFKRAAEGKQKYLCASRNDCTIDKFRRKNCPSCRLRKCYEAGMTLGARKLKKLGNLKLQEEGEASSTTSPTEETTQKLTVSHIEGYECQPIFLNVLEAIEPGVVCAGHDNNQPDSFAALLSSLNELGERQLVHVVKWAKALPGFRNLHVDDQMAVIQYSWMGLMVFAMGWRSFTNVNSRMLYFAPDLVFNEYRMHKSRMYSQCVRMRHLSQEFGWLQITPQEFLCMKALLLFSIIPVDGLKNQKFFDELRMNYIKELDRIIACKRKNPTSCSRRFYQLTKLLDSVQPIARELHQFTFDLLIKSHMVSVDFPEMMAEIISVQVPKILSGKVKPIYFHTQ
Summary of the method: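 HEK293T cells stably expressing AR and SRC-1 fused to Venus YFP fragments, imaged 16 h after dosing. Nuclear/cytoplasmic fluorescence ratio at 488 nm from at least 400 cells per image; gain of signal relative to DMSO.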

[4] = target: Androgen Receptor/SRC-1 Co-activator, AR (gene 367) (UniProt P10275); test: OT_AR_ARSRC1_0480: Odyssey Thera (OT) 8-hour HEK293T Protein-Complementation Assay for Androgen Receptor/SRC-1 Co-activator (AID 2283354);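 also: hits raise the complementation signal above DMSO so AC50 marks enhancers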
Summary of the method: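 HEK293T cells stably expressing AR and SRC-1 fused to Venus YFP fragments, imaged 8 h after dosing. Complementation fluorescence scored as nuclear/cytoplasmic ratio at 488 nm in at least 400 cells per image; gain fitted versus DMSO.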

[5] = target: Estrogen receptor (Homo sapiens) (UniProt P03372); test: OT_ER_ERaERa_0480: Odyssey Thera (OT) 8-hour HEK293T Protein-Complementation Assay for Estrogen Receptor-alpha/-alpha Homodimer (AID 2283351);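 also: rise in fluorescence from reassembled reporter fragments on ERα LBD homodimer in nucleus or whole cell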
Summary of the method: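 The readout is complementation of fragments fused to the human ER alpha ligand-binding domain (aa 310-547), stably expressed in HEK293T cells. After 8 h of exposure, the increase in nuclear/cytoplasmic fluorescence was measured by laser scanning cytometry and fitted relative to DMSO.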

For `C=CC(C)CCCC(C)(C)O` (configuration not stated), the outcome [1] was “inactive” and the outcome [2] was “inactive”.

For `CCC(C)(C)C1CCC(OC)CC1` (configuration not stated), the outcome [1] was “inactive” and the outcome [2] was “inactive”.

In the case of `[Na+]`, the outcome [1] is reported as “inactive” and the outcome [2] is reported as “inactive”.

In the case of `CCCO[Si](OCCC)(OCCC)OCCC`, the outcome [1] is reported as “inactive” and the AC50 [2] is reported as 38.3 µM (active).

In the case of `CC(=O)c1ccc(O)cc1`, the outcome [1] is reported as “inactive” and the outcome [2] is reported as “inactive”.

For `CC1=CCC(C(C)(C)O)CC1` (configuration not stated), the outcome [1] was “inactive”, the outcome [3] was “inactive” and the outcome [4] was “inactive”.

In the case of `c1ccc(Cc2ccccc2)cc1`, the outcome [1] is reported as “inactive” and the AC50 [2] is reported as 50 µM (active).

`CC(=O)c1ccc2ccccc2c1` was tested, and the outcome [1] was “inactive” and the outcome [2] was “inactive”.

With `OC[C@H]1O[C@@H](O[C@H]2[C@H](O)[C@@H](O)[C@H](O)O[C@@H]2CO)[C@H](O)[C@@H](O)[C@H]1O` the outcome [1] was “inactive”, the outcome [5] was “inactive” and the outcome [3] was “inactive”. The outcome [4] was “inactive”.

In the case of `CCCCCCCCCO`, the outcome [1] is reported as “inactive”, the outcome [5] is reported as “inactive” and the outcome [2] is reported as “inactive”.

With `CCCCCCCCCCCCN1CCOCC1` the outcome [1] was “inactive”, the outcome [5] was “inactive” and the AC50 [2] was 50 µM (active).
